Measured values as given in PubChem BioAssay AID1347417 (National Center for Advancing Translational Sciences (NCATS), 2020).
The whole screen tested about 120,000 compounds, of which about 5,300 (4.4%) were called active. About 22% were inconclusive and are not listed. The entries come from a sample that favours actives as a whole. Values without a mark were called inactive. The call rests on the fitted dose curve; in most records, active means well fitted inhibition curve with a large enough effect; inconclusive means small, poorly fitted or top-dose-only effect; inactive means no such curve, though single readings can be large or run the other way.

Test: qHTS Primary assay for Inhibitors of Plasmodium falciparum Dd2 growth in vitro; further: nearly all actives have a fitted effect of over 65% in size;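 on activity, negative = inhibition: plate controls were DMSO vehicle for no effect and reference drug for full effect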
Conditions: P. falciparum Dd2 growth, SYBR Green, 72 h; series mostly up to 28.9 µM; activity, negative = inhibition: at the top concentration
Procedure, shortened: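 Readout: SYBR Green fluorescence, 485 nm excitation, 535 nm emission, after ~16 h lysis at 37C. Before that, Dd2-infected red cells (2.5% hematocrit) grew 72 h with compound, 29 uM top final concentration.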
Potency means the concentration at half of the fitted maximal effect.

Compound | activity, negative = inhibition | outcome | Potency
Cc1ccccc1NC(=O)CCOc1ccccc1 |  | inactive | 
COc1cccc(NC(=O)C(=O)NCC(c2ccc3c(c2)OCO3)N2CCN(C)CC2)c1 (stereo not drawn) |  |  | 7.94 µM (active)
CCn1cc(S(=O)(=O)N2CC[C@H]3C(=O)NCCCCCCN(Cc4ccncc4)[C@@H]3C2)cn1 | -2.45% |  | 
COCCC1(NS(C)(=O)=O)CCN(C(=O)c2ccc(C#N)cc2)CC1 | -5.57% |  | 
COCC(=O)Nc1ccc([C@@H](O)[C@H]2COCC(=O)N2Cc2ccc(C(F)(F)F)cc2)cc1 |  |  | 12.6 µM (active)
Cc1ccc(NC(=O)Cn2cccc2-c2nc(-c3ccc4c(c3)OCO4)no2)cc1Cl | 6.15% |  | 
Cc1cccc(OCCSc2nc3ccc(NC(=O)COc4ccccc4C)cc3s2)c1 | -19.9% |  | 
CCCS(=O)(=O)N1CC[C@H]2C(=O)NCCCCCCN(Cc3ccncc3)[C@@H]2C1 | 23% |  | 
Cc1c(Cl)cccc1NC(=O)C1CCCN(C(=O)c2cnn(-c3ccccc3)c2-n2cccc2)C1 (stereo not drawn) | -11.9% |  | 
O=C(c1cc(F)ccc1F)N1CCCCCC1c1nnc(-c2ccccc2)o1 (stereo not drawn) |  | inactive | 
Cc1cc(CN(C)C(=O)C2C3C(=O)N(Cc4ccc(C)c(C)c4)C[C@@]34C=C[C@@H]2O4)no1 (stereo partly drawn) | -14.8% |  | 
COC(=O)CNC(=O)N1CCOC(c2ccc(Cl)c(Cl)c2)C1 (stereo not drawn) | -7.83% |  | 
O=C(Nc1ccc2ncnc(N3CCCCC3)c2c1)c1cccc(Cl)c1 | -14.6% |  | 
CNC(=O)[C@@H]1CN(C(=O)Cc2cccnc2)C[C@H]1COC | 22.4% |  | 
COc1cccc(CN2Cc3nc(Nc4cccc(F)c4)ccc3OCC2=O)c1 | -23.1% [at 44.1 µM] |  | 
COc1cccc([C@H]2CN(c3cc(C)nc(N)n3)[C@@H]3C4CCN(CC4)[C@H]23)c1 |  |  | 11.2 µM (active)
COC(=O)[C@@H](Cc1cccnc1)NC(=O)[C@H]1CN(S(=O)(=O)c2ccccc2)CCN1C(=O)N1CCOCC1 | -6.53% |  | 
Cn1cc(CN2CCOC[C@H](Oc3ccc(S(C)(=O)=O)cc3)C2)c2ccccc21 |  |  | 10 µM (active)
COc1ccc(N2CCC(NC(=O)c3ccc(N(C)C)cc3)C2=O)cc1 (stereo not drawn) | -12% |  | 
CC1=C[C@@H](CN(CC2CC2)CC2CC2)[C@H](C(C)C)C[C@H]1Cc1nc2c(C)cccc2[nH]1 |  |  | 7.08 µM (active)
Cc1ccccc1NC(=O)N1CCC(CCNC(=O)c2ccoc2)CC1 | 2.98% |  | 
CN1C(=O)CC(C(=O)O)C12CCN(Cc1cccc(OC(F)F)c1)CC2 (stereo not drawn) | 18.1% |  | 
Cc1ccc(CN2CCC(CNC(=O)c3cnn(-c4ccccc4Cl)c3C3CCN(C(=O)OC(C)(C)C)CC3)CC2)cc1 |  |  | 2.82 µM (active)
O=C(Nc1cccc(Cl)c1)[C@@H]1C[C@@H](c2ccc(F)cc2)N([S+](=O)([O-])c2cccnc2)C1 |  | inactive; activator; fitted 4.4668 uM | 

Compound | activity, negative = inhibition | outcome | Potency
COc1ccc(OCC2CCN(CC3(O)CCCNC3)CC2)cc1 (stereo not drawn) |  |  | 12.6 µM (active)
Cc1ccc2ncc(C(=O)Nc3ccc(OC(F)(F)F)cc3)c(=O)n2c1 | 5.38% |  | 
CC(=O)N(C1CC1)C1CCOC2(CCN(C(=O)CCc3ccccc3)CC2)C1 (stereo not drawn) |  | inactive | 
CC(C)CCN1C(=O)CC[C@]2(C(=O)N3CCN(C)CC3)CCCC[C@@H]12 |  |  | 11.2 µM (active)
CN1CCCN(S(=O)(=O)c2cccs2)c2ccccc21 | -16.5% |  | 
COCC1CN(C(C)=O)CC12CCN(C(=O)NCc1cccc(OC)c1)CC2 (stereo not drawn) |  | inactive | 
O=C(c1cnc2c(c1)N(Cc1ccccc1)CCC2)N1CC[S+](=O)([O-])CC1 | -8.42% [at 44.1 µM] |  | 
CCOc1ccccc1NC(=O)C1=C(C)Nc2ncnn2C1c1ccc(NC(C)=O)cc1 (stereo not drawn) | 22.7% |  | 
O=C(CCc1ccccc1)NCc1ccc2c(c1)CCN2C(=O)c1ccccc1 |  | inactive | 
O=C(O)CN1CC2(CCC1=O)CCN(C(=O)C1CNC(=O)C1)CC2 (stereo not drawn) |  | inactive | 
O=C1CCN(Cc2ccc3c(c2)CCO3)CCOCCN1 | 2.37% |  | 
O=C1CC(c2ccccc2)N(C(=O)CNC(=O)C2CCC2)CCCCCN1 (stereo not drawn) | 12.7% |  | 
O=C(NCc1ccc2c(c1)OCO2)c1noc(-c2ccc(F)cc2)n1 |  | inactive; activator; fitted 3.9811 uM | 
O=C1[C@H]2CN(Cc3ccccc3F)C[C@H]2C(=O)N1CCN1CCc2ccccc2C1 |  |  | 5.01 µM (active)
Fc1ccc(CNC2(Cc3cc(-c4ccc(F)cc4)on3)COC2)cc1 |  | inactive | 
CCS(=O)(=O)N1CCC2(CC1)CC(N1CCN(C(C)C)CC1)CCO2 (stereo not drawn) | 12% |  | 
CCc1cc(NCCS(=O)(=O)CC)n2nccc2n1 | 13.8% |  | 
Cc1cc(=O)[nH]c(NCCNC(=O)c2cc(-c3cccn3C)n[nH]2)n1 | 0.81% |  | 
O=C(NCC1(COc2cccnc2)C[C@@H](O)[C@@H](O)C1)C1CCCC1 (stereo partly drawn) | 9.87% [at 44.1 µM] |  | 
CC(C)CC(=O)NCC(c1ccc2c(c1)OCO2)N1CCN(c2ccc(F)cc2)CC1 (stereo not drawn) |  |  | 10 µM (active)
O=C(c1ccc2[nH]ccc2c1)N1CCC(N2CC(OCC3CC3)C23CCOCC3)CC1 (stereo not drawn) | -12% |  | 
CC(C)c1nccn1CCCNc1nc(-c2ccncc2)nc2c1cnn2C |  |  | 12.6 µM (active)
O=C(C1CCCO1)N1CCC2(CC1)NCCc1c2[nH]c2ccccc12 (stereo not drawn) | -8.14% |  | 
COc1cccc(NC(=O)c2cnc3n[nH]c(-c4ccc(OC)cc4C)c3n2)c1 | -24.7% [at 44.1 µM] |  | 
